Results filed as inconclusive are left out. Entries that show only a call come without a potency. The source made the active and inactive calls. The call rests on the fitted dose curve; in most records, active means well fitted curve in the direction sought with a large enough effect; inconclusive means small, poorly fitted or top-dose-only effect, or another doubt; inactive means no such curve, though single readings can be large; an effect the other way counts as inactive or inconclusive.
Columns and labels:
[1] = qHTS of pediatric cancer cell lines to identify multiple opportunities for drug repurposing: Confirmatory screen for BT-37 cells (AID 1347117); further: potency means the concentration at half of the fitted maximal effect;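 further: viability measured after 48 h of compound exposure; nearly all actives have a fitted effect of over 55% in size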
Outline: (§1)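 Cells (500-1,000/well) rested 5 h, then received compounds for 48 h; metabolically active cells were measured by CellTiter-Glo luminescence. Final concentrations spanned up to 46 µM (MIPE, 11-point) or 0.59 nM-46 µM (NPC, 8-point) in primary screens, 11-point in follow-ups.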

[2] = qHTS of pediatric cancer cell lines to identify multiple opportunities for drug repurposing: Confirmatory screen for MG 63 (6-TG R) cells (AID 1347119); further: nearly all actives have a fitted effect of over 55% in size; further: potency means the concentration at half of the fitted maximal effect
Outline: as §1

[3] = qHTS of pediatric cancer cell lines to identify multiple opportunities for drug repurposing: Confirmatory screen for U-2 OS cells (AID 1347122); further: nearly all actives have a fitted effect of over 65% in size; further: potency means the concentration at half of the fitted maximal effect
Outline: as §1

[4] = qHTS of pediatric cancer cell lines to identify multiple opportunities for drug repurposing: Confirmatory screen for Rh41 cells (AID 1347123);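 further: 48 h compound exposure; nearly all actives have a fitted effect of over 60% in size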; further: potency means the concentration at half of the fitted maximal effect
Outline: as §1

[5] = qHTS of pediatric cancer cell lines to identify multiple opportunities for drug repurposing: Confirmatory screen for RD cells (AID 1347124);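 further: cells exposed to compound for 48 h before viability readout; nearly all actives have a fitted effect of over 65% in size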; further: potency means the concentration at half of the fitted maximal effect
Outline: as §1

[6] = qHTS of pediatric cancer cell lines to identify multiple opportunities for drug repurposing: Confirmatory screen for Rh18 cells (AID 1347125); further: nearly all actives have a fitted effect of over 55% in size; further: potency means the concentration at half of the fitted maximal effect
Outline: as §1

[7] = qHTS of pediatric cancer cell lines to identify multiple opportunities for drug repurposing: Confirmatory screen for Rh30 cells (AID 1347126); further: nearly all actives have a fitted effect of over 55% in size; further: potency means the concentration at half of the fitted maximal effect
Outline: as §1

[8] = qHTS of pediatric cancer cell lines to identify multiple opportunities for drug repurposing: Confirmatory screen for Saos-2 cells (AID 1347127); further: nearly all actives have a fitted effect of over 60% in size; further: potency means the concentration at half of the fitted maximal effect
Outline: as §1

[9] = qHTS of pediatric cancer cell lines to identify multiple opportunities for drug repurposing: Confirmatory screen for OHS-50 cells (AID 1347128); further: potency means the concentration at half of the fitted maximal effect
Outline: as §1

[10] = qHTS of pediatric cancer cell lines to identify multiple opportunities for drug repurposing: Confirmatory screen for SK-N-SH cells (AID 1347129);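 further: cells exposed to compound for 48 h before viability read; nearly all actives have a fitted effect of over 60% in size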; further: potency means the concentration at half of the fitted maximal effect
Outline: as §1

[11] = tested on: Zika virus NS2B-NS3 protease; test: Primary screen GU AMC qHTS for Zika virus inhibitors (AID 1347154); further: nearly all actives have a fitted effect of over 70% in size; further: potency means the concentration at half of the fitted maximal effect
Outline: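 Fluorogenic AMC-substrate cleavage by noncovalent NS2B-NS3 protease complex (25 nM, pH 8.0 Tris buffer with Tween 20) followed for 15 minutes at room temperature (~20% conversion). Percent inhibition from ex340/em450 signal change, fitted by 4-parameter Hill equation.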

[12] = qHTS of pediatric cancer cell lines to identify multiple opportunities for drug repurposing: Confirmatory screen for TC32 cells (AID 1347118);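 further: cells exposed to compound for 48 h before the read; nearly all actives have a fitted effect of over 65% in size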; further: potency means the concentration at half of the fitted maximal effect
Outline: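 qHTS, TC32, 48 h drug treatment, CellTiter-Glo luminescence as a proxy for metabolically active cells; primary top concentration 46 µM (MIPE 11-pt, NPC 8-pt); confirmatory 11-pt.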

[13] = tested on: Zika virus NS2B-NS3 protease (unlinked complex); test: Primary screen GU Rhodamine qHTS for Zika virus inhibitors: Unlinked NS2B-NS3 protease assay (AID 1347159); further: nearly all actives have a fitted effect of over 60% in size
Outline: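 A qHTS format was used, with compound concentrations ranging up to 114 microM. Each compound was preincubated with 25 nM NS2B-NS3 protease, and the substrate was then added at 1.5 microM. Curves were fitted with a 4-parameter Hill model.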

[14] = target: N-terminal Xaa-Pro-Lys N-methyltransferase 1 (Homo sapiens) (UniProt Q9BV86); test: qHTS Assay for Inhibitors of N-terminal methyltransferase 1 (NTMT1): LOPAC validation of the NTMT1 SAHH-coupled ThioGlo3 Assay (AID 1347143);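 further: SAH from peptide methylation measured as thiol fluorescence via SAHH coupling and ThioGlo3; nearly all actives have a fitted effect of over 70% in size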
Outline: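 Inhibition of NTMT1 methylation of peptide SPKRIA is followed by converting SAH with SAHH and labelling the released thiol with ThioGlo3. Plates are read at 340/450nm before and 30 min after reagent addition, both at room temperature.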

[15] = tested on: Zika virus NS2B-NS3 protease (unlinked); test: Optimization of GU AMC qHTS for Zika virus inhibitors: Unlinked NS2B-NS3 protease assay (AID 1347151); further: series mostly up to about 52 µM; nearly all actives have a fitted effect of over 80% in size
Outline: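 Noncovalent NS2B hydrophilic domain–NS3 protease complex (25 nM final) in 10 mM Tris-HCl pH 8.0, 0.01% Tween 20; AMC substrate, room temperature 15 min (~20% conversion); fluorescence change normalized, 4-parameter Hill fit.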

Sequence of N-terminal Xaa-Pro-Lys N-methyltransferase 1 (Homo sapiens) (Q9BV86 whole entry, looked up): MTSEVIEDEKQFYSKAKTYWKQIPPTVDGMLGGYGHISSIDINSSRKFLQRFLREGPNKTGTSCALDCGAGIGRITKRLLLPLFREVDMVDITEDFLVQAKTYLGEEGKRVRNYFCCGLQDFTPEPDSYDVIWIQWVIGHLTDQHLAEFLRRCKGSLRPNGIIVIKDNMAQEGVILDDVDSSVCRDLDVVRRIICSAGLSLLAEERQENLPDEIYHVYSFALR

Row | SMILES | Potency [1] | Potency [2] | Potency [3] | Potency [4] | Potency [5] | Potency [6] | Potency [7] | Potency [8] | Potency [9] | Potency [10] | Potency [11] | Potency [12] | Potency [13] | Potency [14] | Potency [15]
1 | C[C@]12CCC(=O)C=C1CC[C@@H]1[C@@H]2[C@@H](O)C[C@@]2(C)[C@H]1CC[C@]2(O)C(=O)COC(=O)CCC(=O)O | inactive | inactive | inactive | inactive | inactive | inactive | inactive | inactive | inactive | inactive | inactive |  |  |  | 
2 | CN(C)CCN(Cc1ccsc1)c1ccccn1 | inactive | inactive |  | inactive | inactive | inactive | inactive | inactive |  | inactive | inactive |  |  |  | 
3 | CCCC(=O)O[C@]1(C(=O)COC(=O)CC)CC[C@H]2[C@@H]3CCC4=CC(=O)CC[C@]4(C)[C@H]3[C@@H](O)C[C@@]21C | inactive | inactive |  |  |  | inactive |  | inactive | inactive | inactive |  | 8.27 µM (active) |  |  | 
4 | CC[C@@]1(O)C(=O)OCc2c1cc1n(c2=O)Cc2c-1nc1ccccc1c2/C=N/OC(C)(C)C | 0.0093 µM (active) | 0.0185 µM (active) |  | 0.522 µM (active) |  | 0.465 µM (active) | 0.522 µM (active) | 0.0165 µM (active) | 0.0369 µM (active) | 1.87 µM (active) | 14.4 µM (active) | 0.0052 µM (active) |  |  | 
5 | CC(C)(C)CC(=O)OCC(=O)[C@@]1(O)CC[C@H]2[C@@H]3CCC4=CC(=O)C=C[C@]4(C)[C@H]3[C@@H](O)C[C@@]21C | inactive | inactive | inactive |  | inactive | inactive |  | inactive | inactive | inactive | inactive | inactive |  |  | 
6 | Cc1cc(OCCOCC[N+](C)(C)Cc2ccccc2)ccc1C(C)(C)CC(C)(C)C | 10.4 µM (active) | 9.27 µM (active) | 23.3 µM (active) | 7.37 µM (active) | 10.4 µM (active) | 18.5 µM (active) | 13.1 µM (active) | 7.37 µM (active) | 14.7 µM (active) | 20.9 µM (active) |  | 2.93 µM (active) |  |  | 
7 | CCCCC(CC)CNC(=O)CC(C)OC(=O)CCC(=O)O (stereo unspecified) | inactive | inactive | inactive | inactive | inactive | inactive | inactive |  | inactive | inactive | inactive |  |  |  | 
8 | CCOC(=O)O[C@]1(C(=O)OCCl)CC[C@H]2[C@@H]3CCC4=CC(=O)C=C[C@]4(C)[C@H]3[C@@H](O)C[C@@]21C | inactive | inactive | inactive | inactive | inactive | inactive | inactive |  | inactive | inactive | inactive |  |  |  | 
9 | CC(=O)O[C@@H]1C(=O)O[C@@H]2[C@H]1OC(=O)[C@@H]2OC(C)=O | inactive | inactive |  |  | 1.17 µM (active) | inactive | 5.85 µM (active) | inactive | inactive | inactive | inactive |  | inactive |  | 
10 | Cc1ccc(C(=O)Oc2ccc(C(O)CNC(C)(C)C)cc2OC(=O)c2ccc(C)cc2)cc1 (stereo unspecified) | inactive | inactive |  |  | inactive | inactive | inactive | inactive |  |  | inactive | 5.22 µM (active) |  |  | 
11 | CC(C)=CCC/C(C)=C/CC/C(C)=C/C(=O)OCC(=O)[C@@]1(O)CC[C@H]2[C@@H]3CCC4=CC(=O)C=C[C@]4(C)[C@H]3[C@@H](O)C[C@@]21C |  |  | 20.8 µM (active) | 16.5 µM (active) |  | inactive |  | 18.5 µM (active) |  | inactive |  |  |  |  | 
12 | CCC(=O)O[C@]1(C(=O)COC)[C@@H](C)C[C@H]2[C@@H]3CCC4=CC(=O)C=C[C@]4(C)C3(F)[C@@H](O)C[C@@]21C (stereo partly specified) | inactive | 26.1 µM (active) | inactive | 16.5 µM (active) | inactive | inactive | inactive |  | inactive | inactive | inactive | inactive |  |  | 
13 | CCc1cc2cc(OC)c(OC)cc2c(Cc2ccccc2)n1 | inactive |  | inactive | 18.5 µM (active) | inactive | inactive | inactive | inactive |  | inactive | inactive | inactive |  |  | 
14 | CCN(CC)CCNC(=O)c1ccc(NS(C)(=O)=O)cc1 |  |  |  |  |  |  |  |  |  |  |  |  |  | inactive | inactive
15 | COC(=O)C1=CO[C@@H](O)[C@@H]2C(CO)=CC[C@H]12 |  |  |  |  |  |  |  |  |  |  |  |  |  | inactive | inactive
16 | CCCC(=O)O[C@]1(C(=O)CCl)[C@@H](C)C[C@H]2[C@@H]3CCC4=CC(=O)C=C[C@]4(C)[C@@]3(F)C(=O)C[C@@]21C |  |  |  |  | inactive | inactive | inactive | inactive | inactive | inactive |  |  |  |  | 
17 | CC(=O)OCC(=O)[C@@]1(O)[C@H](OC(C)=O)C[C@H]2[C@@H]3CCC4=CC(=O)C=C[C@]4(C)[C@@]3(F)[C@@H](O)C[C@@]21C | inactive | inactive | inactive | inactive | inactive | inactive |  | inactive | inactive | inactive | inactive |  |  |  | 
18 | CC(=O)[C@@]1(O)CC[C@H]2[C@@H]3C[C@H](C)C4=CC(=O)CC[C@]4(C)[C@H]3CC[C@@]21C | inactive |  | inactive |  | 0.827 µM (active) | inactive | 0.414 µM (active) | inactive | inactive | inactive |  | 10.4 µM (active) |  |  | 

— PubChem BioAssay (NCATS)
